From PubChem BioAssay
Only some compounds are listed: those with a hit (about 5.4% of all), similar ones and a draw of the others.
15-hLO-2 inh – qHTS Assay for Inhibitors of 15-hLO-2 (15-human lipoxygenase 2) | Polyunsaturated fatty acid lipoxygenase ALOX15B (Homo sapiens), O15296 | purified 15hLO-2, xylenol orange hydroperoxide absorbance | Potency, µM (doses to about 57.1 µM), usual class: inhibitors | 110,000 tested, 0.56% active; note: nearly all actives have a fitted effect of over 60% in size
Target sequence (O15296 whole entry, looked up): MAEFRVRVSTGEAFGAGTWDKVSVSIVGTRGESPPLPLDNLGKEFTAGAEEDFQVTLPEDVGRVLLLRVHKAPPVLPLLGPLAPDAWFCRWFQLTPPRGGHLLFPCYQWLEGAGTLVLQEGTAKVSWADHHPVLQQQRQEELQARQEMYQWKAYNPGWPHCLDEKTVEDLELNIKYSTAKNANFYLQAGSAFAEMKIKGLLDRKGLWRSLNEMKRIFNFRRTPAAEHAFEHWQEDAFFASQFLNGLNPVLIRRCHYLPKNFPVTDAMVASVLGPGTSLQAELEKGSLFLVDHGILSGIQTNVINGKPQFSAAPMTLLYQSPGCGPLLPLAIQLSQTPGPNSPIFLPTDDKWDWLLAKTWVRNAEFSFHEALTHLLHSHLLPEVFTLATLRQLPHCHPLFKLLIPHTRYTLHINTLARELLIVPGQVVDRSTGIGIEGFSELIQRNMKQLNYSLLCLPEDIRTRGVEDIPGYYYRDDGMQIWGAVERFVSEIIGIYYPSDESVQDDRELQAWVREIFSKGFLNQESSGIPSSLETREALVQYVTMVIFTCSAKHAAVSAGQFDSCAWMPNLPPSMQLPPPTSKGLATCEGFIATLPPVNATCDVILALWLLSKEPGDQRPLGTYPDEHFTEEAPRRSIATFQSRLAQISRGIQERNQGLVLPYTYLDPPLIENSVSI
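Enzyme 50 nM, AA 45 uM, 25 mM Hepes pH 7.5 + 0.01% Triton X-100; cpd preinc 15 min RT, rxn 90 min RT; stop/detect with 200 uM XO + 300 uM Fe(II) in 50 mM H2SO4, 30 min; A573/A405.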
HPGD inh – qHTS Assay for Inhibitors of HPGD (15-Hydroxyprostaglandin Dehydrogenase). purified HPGD, NADH fluorescence kinetic, PGE2 substrate. Potency, µM, hits mostly inhibitors. 150,000 tested, 4.3% active; active = well fitted inhibition curve with a large enough effect, not every such curve was filed as active; inconclusive = small, poorly fitted or top-dose-only effect, or another doubt; inactive = no such curve, though single readings can be large or run the other way
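NADH formation kinetics: reaction with 30 uM PGE2 and 1 mM NAD+ (final), 20 nM enzyme, Tris-HCl pH 8 with Tween 20, after 15 min compound preincubation at room temperature. Fluorescence change, last versus first of five reads.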
IMPase Li cell – qHTS Assay for Identifying the Cell-Membrane Permeable IMPase Inhibitors: Potentiation with Lithium; CHO-M1 cells, IP1 TR-FRET (IP-One), carbachol + lithium; Potency, µM (series often up to 59.4 µM), actives largely listed as inhibitors; 210,000 tested, 0.35% active;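 note: IP1 builds up when IMPase is blocked and the TR-FRET signal falls; nearly all actives have a fitted effect of over 50% in size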
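Steps: plate 2000 CHO-M1 cells per well and culture 16–30 h; add compound and lithium; incubate 30 min, 37C; add d2-IP1 tracer and Eu cryptate anti-IP1 antibody in lysis buffer; read after 10 min at room temperature.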
PNC inhibitor – High Content Assay for Compounds that inhibit the Assembly of the Perinucleolar Compartment. PC3M PTB-GFP, PNC prevalence imaging, 16 h; active compounds read low. activity change (PNC), negative = inhibition, % at 10 µM. 140,000 tested, 3.1% active. AID 2417, 2010;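 active = readout at or below -70, meaning at least 70% loss of cells showing the perinucleolar compartment, a nuclear body marking cancer cells; inconclusive = readout between -30 and a set limit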
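Compounds are pinned in duplicate onto adhered PC3M cells stably expressing GFP-tagged PTB and incubated 16 h at 37 C. Cells are then fixed, nuclei stained with Hoechst, and PNC-positive cells counted.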
ALOX12 inhib – qHTS Assay for Inhibitors of 12-hLO (12-human lipoxygenase) | Potency, µM (highest dose often 57.1 µM), usual class: inhibitors | AID 1452, 2008 | purified 12-hLO, xylenol orange hydroperoxide absorbance | 150,000 tested, 0.12% active; note: nearly all actives have a fitted effect of over 55% in size
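Lipoxygenase turnover measured by absorbance at 573 and 405 nm after Fe-XO development. Human 12hLO 150 nM, arachidonate 40 uM, pH 7.0 Hepes buffer with detergent; 15 min compound preincubation, 30 min reaction.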
IMPase cell inh – qHTS Assay for Identifying the Cell-Membrane Permeable IMPase Inhibitors | Inositol monophosphatase 1 (Rattus norvegicus), P97697 | CHO-M1 cells, IP1 accumulation, HTRF TR-FRET ratio | 120,000 tested, under 10 active | AID 901, 2007 | inhibition (IP1 accumulation), % at 46.1 µM; active = well fitted curve in the direction sought with a large enough effect in the signal ratio, not every such curve was filed as active; inconclusive = small, poorly fitted or top-dose-only effect, or a change in a side signal; inactive = no such curve, though single readings can be large or run the other way; the % refers to the signal ratio;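 note: cells stimulated with carbachol in lithium chloride buffer; higher means more IMPase inhibition seen as more IP1 and lower FRET ratio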
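Seeded CHO-M1 cells were dosed with compound at up to 46 uM, stimulated with carbachol for 30 min, then lysed in IP-One detection reagents. Higher IP1 lowers the TR-FRET signal.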
Hits are given with their value; [ ] = dose if it differs, or a comment. Unless noted, calls come from the whole dose curve; as a rule, active = well fitted curve in the direction sought with a large enough effect; inconclusive = small, poorly fitted or top-dose-only effect, or another doubt; inactive = no such curve, though single readings can be large; an effect the other way counts as inactive or inconclusive.

Results for O=C(CSc1ncn[nH]1)NC1CC2CCC1C2 (centres undefined) ?
15-hLO-2 inh: inactive; HPGD inh: 15.8µM; IMPase Li cell: inactive; PNC inhibitor: inactive; ALOX12 inhib: inactive; IMPase cell inh: inactive

Results for O=C(O)c1cccc(Cn2c(Cl)c(/C=N/Nc3ccccc3)sc2=O)c1 ?
IMPase Li cell: inactive

How did COc1ccc(OC)c(S(=O)(=O)N2CCC(C(=O)NCCC3=CCCCC3)CC2)c1 do in these assays?
HPGD inh: inactive; IMPase Li cell: inactive; PNC inhibitor: -100.0; ALOX12 inhib: inactive; IMPase cell inh: inactive

What do the screens show for `Nn1c(COc2ccccc2)nc2ccccc2c1=O`?
15-hLO-2 inh: inactive; HPGD inh: inactive; IMPase Li cell: inactive; PNC inhibitor: -89; ALOX12 inhib: inactive; IMPase cell inh: inactive

What do the screens show for `CCC(C)(C)NC(=O)C(c1ccccc1)N(C(=O)c1csnn1)C1CC1` (centres undefined)?
HPGD inh: inactive; IMPase Li cell: inactive; PNC inhibitor: inactive; ALOX12 inhib: inactive; IMPase cell inh: inactive

How did NC(=S)Nc1ccc(Oc2ccc(NC(N)=S)cc2)cc1 do in these assays?
15-hLO-2 inh: inconclusive; HPGD inh: 22µM; IMPase Li cell: inactive; PNC inhibitor: inconclusive; ALOX12 inhib: inconclusive; IMPase cell inh: inactive

Results for COc1ccc(/C=C2\SC(=O)N=C2N)cc1 ?
HPGD inh: inactive; IMPase Li cell: inactive; PNC inhibitor: -104; ALOX12 inhib: inactive

What do the screens show for `Cc1c(N2C(=O)c3ccc(Br)cc3C2=O)c(=O)n(-c2ccccc2)n1C`?
15-hLO-2 inh: inactive; HPGD inh: inactive; IMPase Li cell: inactive; PNC inhibitor: inactive; ALOX12 inhib: inactive; IMPase cell inh: inactive

What do the screens show for `CSCC[C@@H](C(=O)O)N(C)C`?
15-hLO-2 inh: inactive[11.4 µM]; HPGD inh: inactive; IMPase Li cell: inactive; ALOX12 inhib: inactive[11.4 µM]

Results for Cn1c(-c2sc3ccccc3c2Cl)n[nH]c1=S ?
15-hLO-2 inh: inactive; HPGD inh: 20µM; IMPase Li cell: inactive; PNC inhibitor: inactive; ALOX12 inhib: inactive; IMPase cell inh: inactive

Results for CC(C)=C1CCC(C)CC1=O (centres undefined) ?
15-hLO-2 inh: inactive; HPGD inh: inactive; IMPase Li cell: inactive; ALOX12 inhib: inactive

How did CS(=O)(=O)N1CCC2(CC1)CN(c1cccc(-c3ccccc3)c1)C2 do in these assays?
15-hLO-2 inh: inactive; HPGD inh: inconclusive; IMPase Li cell: inactive; ALOX12 inhib: inactive

What do the screens show for `c1nc(NCC2(N3CCOCC3)CCCCC2)c2ccsc2n1`?
HPGD inh: inactive; IMPase Li cell: inactive; PNC inhibitor: -100; ALOX12 inhib: inactive; IMPase cell inh: inactive

Results for COCCn1c(=O)c(-c2ccccc2)nc2cnc(Nc3cccc(OC)c3)nc21 ?
15-hLO-2 inh: inactive; IMPase Li cell: inactive

What do the screens show for `c1ccc(-c2ccc(N3CCCC4(CCNCC4)C3)cc2)cc1`?
15-hLO-2 inh: inactive; HPGD inh: inconclusive; IMPase Li cell: inactive; ALOX12 inhib: inactive

What do the screens show for `CCOc1ccc(-n2cnnn2)cc1S(=O)(=O)Nc1c(C)cccc1C`?
15-hLO-2 inh: inactive; HPGD inh: 14µM; IMPase Li cell: inactive; PNC inhibitor: inconclusive; ALOX12 inhib: inactive; IMPase cell inh: inactive

Results for CN(C)c1ccc(N/C=C/C(=O)C(C)(C)C)cc1 ?
15-hLO-2 inh: 25.1µM; HPGD inh: inactive; IMPase Li cell: inactive; PNC inhibitor: inactive; ALOX12 inhib: inactive; IMPase cell inh: inactive

How did CC(=O)NCCNc1nc(-c2ccccc2C)nc2ccccc12 do in these assays?
15-hLO-2 inh: inactive; IMPase Li cell: inactive

Results for CN(C)c1ccc(/C=c2/sc3n(c2=O)NC2(c4ccccc4)N(C)C(=O)N(C)C2(c2ccccc2)N=3)cc1 (centres undefined) ?
HPGD inh: inactive; IMPase Li cell: inactive; PNC inhibitor: -84; ALOX12 inhib: inactive

Results for CCC(=O)Nc1cc(-c2nc3cc(C)cc(C)c3o2)ccc1C ?
IMPase cell inh: inactive

Results for O=C(/C=C\c1ccccc1OC(=O)c1ccccc1F)c1cc2ccccc2o1 ?
HPGD inh: 28µM; IMPase Li cell: inactive; PNC inhibitor: inconclusive; ALOX12 inhib: inactive; IMPase cell inh: inactive

How did Nc1nc(SCCO)[nH]c(=O)c1NC(=O)c1ccccc1F do in these assays?
IMPase Li cell: inactive

Results for COc1ccc(NC(=S)N/C(=N/S(=O)(=O)c2ccc(C)cc2)c2ccccc2)cc1 ?
IMPase Li cell: inactive

What do the screens show for `Cc1cc(C(=O)NCCC2=CCCCC2)c(C)o1`?
15-hLO-2 inh: inactive; HPGD inh: inconclusive; IMPase Li cell: inactive; PNC inhibitor: -81; ALOX12 inhib: inactive; IMPase cell inh: inactive

How did Cc1ccc(CNC(=O)COC(=O)CCCOc2ccc(Cl)cc2Cl)cc1 do in these assays?
HPGD inh: 16µM; IMPase Li cell: inactive; PNC inhibitor: inactive; ALOX12 inhib: inactive

How did O=C(NCc1ccc(Cl)cc1)c1cc2ccccc2o1 do in these assays?
IMPase cell inh: inactive

Results for O=C(Cc1ccccc1)NCCc1cccc(Cl)c1 ?
15-hLO-2 inh: inactive; HPGD inh: 10µM; IMPase Li cell: inactive; PNC inhibitor: inactive; ALOX12 inhib: inactive; IMPase cell inh: inactive

What do the screens show for `Cc1nnc(-c2cnn(-c3ccccc3)c2N)n1Cc1ccncc1`?
15-hLO-2 inh: inactive; HPGD inh: inactive; IMPase Li cell: inactive; PNC inhibitor: inactive; ALOX12 inhib: inactive; IMPase cell inh: inactive

How did N#C/C(=C\c1ccc(-c2ccccc2)o1)C(=O)Nn1cnnc1 do in these assays?
HPGD inh: 16µM; IMPase Li cell: inactive; PNC inhibitor: inactive; ALOX12 inhib: inactive; IMPase cell inh: inactive

How did CC(=O)NCCNc1ncnc2ccc(-c3ccc(C(=O)N(C)C)cc3)cc12 do in these assays?
15-hLO-2 inh: inactive; HPGD inh: inconclusive; IMPase Li cell: inactive; ALOX12 inhib: inactive
